# Screen size: about 69,000 compounds; about 950 (1.4%) showed an effect of 50% or more. The sample as a whole holds a higher share of strong results than the screen did.
# Tested on: Mycobacterium tuberculosis
# Assay: Cornell M. t heat shock assay; note: in the data most compounds retested in dose-response had high values
# Type: functional, organism-based
# Set-up: dose or concentration left out as unconfirmed
row,Structure (SMILES),Percent Effect
1,O=C(O)C(F)(F)F.O=C(O)C(F)(F)F.O=C(O)C(F)(F)F.c1cncc(CN2CC[C@@H]3O[C@H](COCCN4CCCC4)CC[C@@H]32)c1,-18.74%
2,Cc1ccc(CN2CC[C@@H](NC(=O)c3cccnc3)[C@H](O)C2)o1,8.326%
3,N[C@@H]1CCC[C@@H](Oc2ccc(F)cc2Oc2ccccc2)[C@@H]1O,-7.942%
4,COc1ccc(NC(=O)CCc2c(C)nc3cc(O)nn3c2C)cn1,61.44%
5,CC1=N[C@@]2(CC[C@@H]3CN(Cc4ccc(C)cc4)C[C@@H]32)C(=O)N1CC1CC1.O=C(O)C(F)(F)F,0.8614%
6,CN(C)C[C@@H]1CN(C2CCN(c3ccccc3Cl)CC2)C[C@@H]1CO,-0.06241%
7,Cn1cc(C2CCCN2CCc2nc3ccccc3c(=O)[nH]2)cn1 (stereo unspecified),2.636%
8,COCCN1CCC2(C1)c1ccccc1S(=O)(=O)N2C.O=C(O)C(F)(F)F (stereo unspecified),24.71%
9,O=C(O)C(F)(F)F.O=C(c1ncccn1)N1CCC2(CC1)COC(COc1ccccn1)C2 (stereo unspecified),-42.8%
10,Cc1nc(NCc2ccc(C)o2)cc(C2CCNCC2)n1,-22.33%
11,Cc1ccc(C(=O)Nc2nc(C)no2)cc1,75.29%
12,CCCNC(=O)NC(=O)CNC(C)(C)c1ccc2c(c1)OCO2,-10.73%
13,CN1[C@H]2CC[C@@H]1CN(c1nc(-c3ccncc3)nc3c1cnn3C)CC2,-0.0303%
14,CC(C)NC(=O)N1CC[C@H]2[C@H]1CCN2c1ncccn1.O=C(O)C(F)(F)F,-6.623%
15,COc1ccc(C(C)=O)cc1CN1CCn2cccc2C1C (stereo unspecified),9.9%
16,Cc1ccc(CN2CCC[C@]3(C(=O)O)CN(C)C[C@@H]3C2)s1.O=C(O)C(F)(F)F.O=C(O)C(F)(F)F,10.8%
17,COCC1c2c(cnn2C)CCN1Cc1ccc(C)cc1.O=C(O)C(F)(F)F.O=C(O)C(F)(F)F (stereo unspecified),-35.12%
18,CC(C)c1cc(N(C)Cc2cc(C3CC3)on2)n2nccc2n1,41.46%
19,Cc1cnn(CCNCc2csc(-c3ccc(C)o3)n2)c1,64.15%
20,Cc1nn(C)c2nc(-c3ccccn3)nc(NCCCOC(C)C)c12,98.39%
21,CS(=O)(=O)N1C[C@H]2CC[C@@H]1CN(Cc1ccncc1)C2,-0.4425%

row,Structure (SMILES),Percent Effect
1,Cc1ccc(OCCN(C)C(C)c2cccc(S(N)(=O)=O)c2)cc1 (stereo unspecified),-22.37%
2,O=C(NC1CC1)[C@H]1C[C@@H]2CCN(CCc3ccccc3)C[C@H]2O1.O=C(O)C(F)(F)F,-1.701%
3,O=C(O)C(F)(F)F.O=C(O)C(F)(F)F.c1cnc(N2CCC3(CCN(Cc4ccncc4)CC3)CC2)nc1,6.802%
4,Cn1cc(-c2ncc3c(c2C(=O)O)CCN(Cc2ccccn2)C3)cn1.O=C(O)C(F)(F)F.O=C(O)C(F)(F)F,44.96%
5,O=C(O)C(F)(F)F.O=C1[C@H]2CN(Cc3nccs3)C[C@H]2CN1c1ccsc1,28.97%
6,N#CC1(C(=O)NCCCNc2ccc(C(F)(F)F)cn2)CCCC1,102.8%
7,CCCN(Cc1cnc2ccccc2n1)Cc1ccccc1OC,19.04%
8,Cn1ncc2c1CN(Cc1ccccc1F)CC2COCC1CC1.O=C(O)C(F)(F)F.O=C(O)C(F)(F)F (stereo unspecified),103.1%
9,COc1ccc(F)c(CN(CCCn2ccnc2)Cc2ccc(C)s2)c1.O=C(O)CC(O)(CC(=O)O)C(=O)O,102.4%
10,CNC(=O)c1ccc(S(=O)(=O)NCCc2ccccn2)cc1,-8.04%
11,Cc1csc(CN(C)C2CCN(c3sccc3C#N)C2=O)n1 (stereo unspecified),-26.99%
12,CCCN1C[C@H]2CC[C@@H]1CN(Cc1cccc(-n3cccn3)c1)C2,-1.729%
13,O=C(Cc1ccccc1)N1C[C@@H]2OCCN(CC3CCCO3)[C@@H]2C1.O=C(O)C(F)(F)F (stereo partly specified),-18.47%
14,Cc1cc(=O)n(CC(=O)NC(C)C)c(Nc2ccc(F)c(C)c2)n1,-7.671%
15,O=C(COc1ccccc1)N1C[C@@H]2COC[C@]2(COc2cccnc2)C1.O=C(O)C(F)(F)F,12.4%
16,CCS(=O)(=O)N1CC(=O)N(CCOc2ccccc2)CC(O)C1 (stereo unspecified),-13.04%
17,Cc1nc(CN2C(=O)COC3(CCN(C)CC3)C2C)cs1.O=C(O)C(F)(F)F (stereo unspecified),-6.14%
18,CC[C@@H]1N(Cc2ccoc2)CCC[C@]12CCC(=O)N2CCOC.O=C(O)C(F)(F)F,-21.47%
19,Cc1ccccc1N1CCN(c2ccncn2)C(C)C1 (stereo unspecified),56.56%
20,Cc1cnccc1-c1cnn(CCNC(=O)c2ccncc2)c1C1CC1.Cl,-0.5476%
21,CC(C)N1CCO[C@H]2CN(C(=O)c3ccccn3)C[C@H]21.O=C(O)C(F)(F)F.O=C(O)C(F)(F)F,-26.06%

row,Structure (SMILES),Percent Effect
1,CC(C)Nc1nc(C(=O)Nc2ccccn2)cs1,9.074%
2,CC/N=c1\nc(NCC)nc2n1C(O)(Nc1cccc(Cl)c1Cl)CS2 (stereo unspecified),0.756%
3,Cc1cccc(CN2C(=O)C[C@@H]3[C@@H]2CCN3Cc2ccsc2)n1.O=C(O)C(F)(F)F.O=C(O)C(F)(F)F,-5.235%
4,O=C(c1ccccc1)N1C[C@@H]2CC[C@H](C1)N(S(=O)(=O)c1cccnc1)C2,-19.46%
5,CNC(=O)[C@H]1C[C@@H]2CCN(c3nnc(C)s3)C[C@@H]2O1.O=C(O)C(F)(F)F,0.7881%
6,COc1cc(NCC(c2ccccn2)N(C)C)ncn1 (stereo unspecified),7.48%
7,CC(C)(C#N)C(=O)Nc1nccn1Cc1ccc(Br)cc1,102.4%
8,CCN(CC)c1ccc2ccc(C(=O)O)cn12,4.754%
9,O=c1cc(CN2C[C@H]3CC[C@@H]2CN(Cc2ccccc2)C3)[nH]c(=O)[nH]1,-10.28%
10,O=C(O)C(F)(F)F.O=C1CC[C@H]2[C@H](CCN2c2ncc(F)cn2)N1c1ccccc1,11.33%
11,Cc1[nH]/c(=N\C(=O)c2csc(NC3CCCC3)n2)sc1C,101.9%
12,Cc1c(Cl)c(CN2CCCC2Cn2cncn2)nc2ccccc12 (stereo unspecified),54.06%
13,CC(=O)N1[C@H](CN(C)C)C[C@@H]2CN(C(=O)c3cnc(C)cn3)CC[C@@H]21.O=C(O)C(F)(F)F,-17.11%
14,Cc1ccc(N2N=C(C(=O)NCC3CC3)S(=O)(=O)c3cccnc32)cc1,9.457%
15,O=C(O)C(F)(F)F.c1cnc(NC2COC3(CCN(Cc4cc[nH]n4)CC3)C2)nc1 (stereo unspecified),-22.6%
16,CN(C)Cc1cc(=O)n2c(n1)CN(S(=O)(=O)C1CC1)CCC2.O=C(O)C(F)(F)F,14.69%
17,O=c1cc(CN2CC[C@H]3CC[C@@H](C2)N3)c2cccc3c2n1CCC3,-15.55%
18,Cc1nnc2n1CCN(Cc1ncc(-c3ccc(F)cc3)o1)C2,77.14%
19,COCCN1C(=O)[C@H]2CC[C@@H]1CN(Cc1nnc(-c3ccccc3)o1)C2,0.9802%

# Source: ChEMBL document CHEMBL3988442, “University of Dundee, Small-Polar-MMV Screening Library” (2021)
